{"source": "PubChem BioAssay (Tox21)", "note": "“And” between values parts separate entries of the source, which are not always exact repeats. Equal values may be shown once. Inconclusive results are not listed. Some structures have more than one record in an assay (separate samples or runs), and their calls can disagree. The source made the active and inactive calls. Calls follow the shape of the dose curve; as a rule, active = well fitted activation curve with a large enough effect in the repeat runs; inconclusive = weak or mixed curves; inactive = flat fitted curve, though single readings scatter. Starred links: 1 amine or outer side, 2 acyl side, 3 side chain; linkers in the order of their positions; H or OH if unused. Positions of bridges follow the written chain, without caps; N, C: chain ends. Non-standard residues stand in square brackets, D forms with d. Residues, ends and D or L forms follow the SMILES beside them. Chains are numbered I, II in the order given. Actinocin(9to1) = Cc1c2oc3c(C)ccc(C(=O)[*:1])c3nc-2c(C(=O)[*:2])c(N)c1=O; NMeV = CN[C@H](C(=O)O)C(C)C; Sar = CNCC(=O)O"}
{"test": "A CellTox Green Cytotoxicity Assay to monitor cytotoxicity in HepG2 cells - 24 hour (AID 1224878); also: nearly all actives have a fitted effect of over 45% in size; also: potency is read from the fitted curve at half-maximal effect; as to Cytotoxicity: % is scaled to controls: 0 for no effect and ±100 for the full control effect", "details": "CellTox Green fluorescence; series mostly up to 76.8 µM; cytotoxicity: at the top concentration", "excerpt": "National Center for Advancing Translational Sciences [NCATS]\nNIH Chemical Genomics Center [NCGC]\nU.S. Environmental Protection Agency [EPA]\nNational Institutes of Environmental Health Sciences [NIEHS]\nNational Toxicology Program [NTP]\nCell-based models are critical for drug discovery. Determining the natural cytotoxic effects resulting from test compounds is an essential research activity. A CellTox Green Cytotoxicity Assay to monitor cytotoxicity in real time of continues cell culture during 40 hours of the compound treatment was used to screen Tox21 10K library compounds in HepG2 cells. CellTox Green Cytotoxicity Assay is a nonlytic, homogeneous, biofluorescent method to measure cytotoxicity in cell culture after experimental manipulation. The assay system uses a proprietary asymmetric cyanine dye that is excluded from viable cells but preferentially stains the dead cell's DNA. […] Viable cells produce no appreciable increases in fluorescence. Therefore, the fluorescence signal produced by the binding interaction with dead cell DNA is proportional to cytotoxicity.\nThe mixture of HepG2 cell suspension and reagents were dispensed at 600cells/6 ul/well in 1536-well tissue culture treated black solid bottom plates using a Multidrop dispenser. After the assay plates were incubated at a 37 C/5% CO2 incubator for 5 hours, 23 nL of compounds dissolved in DMSO, positive and negative controls was transferred to the assay plate by a pintool work station. The plates were incubated at 37 C for 40 hours. The fluorescence intensity were measured at 0h, 8h, 16h, 24h, 32h and 40h time points using ViewLux plate reader during compound treatment."}
{"smiles": "CC(C)(C)c1ccccc1", "cytotoxicity": "-4.9% (inactive)"}
{"smiles": "Cc1cc(OCCOCC[N+](C)(C)Cc2ccccc2)ccc1C(C)(C)CC(C)(C)C", "Potency": "17.3 µM (active) and 10.7 µM (active)"}
{"smiles": "Nc1ccc(O)cc1", "cytotoxicity": "2.82% [at 35.3 µM] (inactive)"}
{"smiles": "CCOC(=O)C(C)C(C)=O", "note": "(stereo not given)", "cytotoxicity": "14.2% (inactive)"}
{"smiles": "CC[C@@H](N)CO", "cytotoxicity": "2.21% (inactive)"}
{"smiles": "C=CS(=O)(=O)O", "cytotoxicity": "-2.39% (inactive)"}
{"smiles": "CCN1CCCC1CNC(=O)c1cc(S(=O)(=O)CC)c(N)cc1OC", "note": "(stereo not given)", "cytotoxicity": "14.1% [at 35.3 µM] (inactive)"}
{"smiles": "CCCCCCC(O)CCCCCCCCCCC(=O)O", "note": "(stereo not given)", "cytotoxicity": "0.106% (inactive)"}
{"smiles": "CCCN[C@H]1CCc2nc(N)sc2C1", "Potency": "inactive"}
{"smiles": "CCn1c2ccccc2c2cc(N)ccc21", "Potency": "inactive"}
{"smiles": "COc1cc(C(=S)N2CCOCC2)ccc1O", "cytotoxicity": "-16.4% [at 35.3 µM] (inactive)"}
{"smiles": "COc1ccc(CCN2CCC(Nc3nc4ccccc4n3Cc3ccc(F)cc3)CC2)cc1", "Potency": "19.9 µM (active) and 9.52 µM (active)"}
{"smiles": "Nc1cc(S(=O)(=O)O)cc2cc(S(=O)(=O)O)cc(O)c12", "Potency": "inactive"}
{"smiles": "c1cnc2cc3c(cc2n1)C1CNCC3C1", "cytotoxicity": "-6.51% [at 35.3 µM] (inactive)"}
{"smiles": "Clc1ccc2c(c1)C(N1CCNCC1)=Nc1ccccc1O2", "Potency": "54.9 µM (active) and 26.8 µM (active)"}
{"smiles": "CCc1cc(C(C)(C)C)c(O)c(C(C)(C)C)c1", "Potency": "inactive"}
{"smiles": "C=CC(=O)OCCCCCCOC(=O)C=C", "cytotoxicity": "1.11% (inactive)"}
{"smiles": "O=C(O)CCc1ccccc1", "cytotoxicity": "-9.43% (inactive)"}
{"smiles": "O=C1Nc2ccccc2C1(c1ccc(O)cc1)c1ccc(O)cc1", "Potency": "inactive"}
{"smiles": "CCN(CC)C(=O)Nc1ccc(OCC(O)CNC(C)(C)C)c(C(C)=O)c1", "note": "(stereo not given)", "cytotoxicity": "-16.7% [at 35.3 µM] (inactive)"}
{"smiles": "O=C(OCc1ccccc1)c1ccc(O)cc1", "cytotoxicity": "2.35% [at 35.3 µM] (inactive)"}
{"smiles": "NC(=Nc1ccccc1)Nc1ccccc1", "Potency": "inactive"}
{"smiles": "COc1nc(C)nc(Cl)c1NC1=NCCN1", "cytotoxicity": "-14.4% [at 35.3 µM] (inactive)"}
{"smiles": "CC(=O)CC(C)=O", "cytotoxicity": "0.112% (inactive)"}
{"smiles": "CC(C)(C)NCC(O)c1cc(O)cc(O)c1", "note": "(stereo not given)", "cytotoxicity": "-18.4% [at 35.3 µM] (inactive)"}
{"smiles": "O=C1NCC2(CCN(CCc3ccccc3)CC2)O1", "cytotoxicity": "-19.5% [at 35.3 µM] (inactive)"}
{"smiles": "Cc1cccc2n[nH]nc12", "Potency": "inactive and 38.9 µM (active)"}
{"smiles": "CC(C)CCOC(=O)c1ccc(N(C)C)cc1", "cytotoxicity": "-1.07% [at 35.3 µM] (inactive)"}
{"smiles": "Nc1nc2ccccc2[nH]1", "Potency": "inactive"}
{"smiles": "[Cl][In]([Cl])[Cl]", "cytotoxicity": "-17% (inactive)"}
{"smiles": "CCOc1ccc2c(c1)C(C)=CC(C)(C)N2", "cytotoxicity": "14.9% (inactive)"}
{"smiles": "CC1=CC(=O)c2ccccc2C1=O", "Potency": "43.6 µM (active) and 26.8 µM (active)"}
{"smiles": "CC(C)C(=O)c1c(C(C)C)nn2ccccc12", "cytotoxicity": "-13.5% [at 35.3 µM] (inactive)"}
{"smiles": "Cc1c2oc3c(C)ccc(C(=O)N[C@@H]4C(=O)N[C@H](C(C)C)C(=O)N5CCC[C@H]5C(=O)N(C)CC(=O)N(C)[C@@H](C(C)C)C(=O)O[C@@H]4C)c3nc-2c(C(=O)N[C@@H]2C(=O)N[C@H](C(C)C)C(=O)N3CCC[C@H]3C(=O)N(C)CC(=O)N(C)[C@@H](C(C)C)C(=O)O[C@@H]2C)c(N)c1=O", "note": "(I: T[dV]P[Sar][NMeV] / II: T[dV]P[Sar][NMeV]; ester I:1-I:C, II:1-II:C; linker I:N-II:N via Actinocin(9to1))", "cytotoxicity": "-52.5% [at 35.3 µM] (inactive)"}
{"smiles": "COC(=O)[C@H]1[C@H]2C[C@@H]3c4[nH]c5cc(OC)ccc5c4CCN3C[C@H]2C[C@@H](OC(=O)c2cc(OC)c(OC)c(OC)c2)[C@@H]1OC", "Potency": "inactive"}
{"smiles": "NC(N)=Nc1nc(CSCC/C(N)=N/S(N)(=O)=O)cs1", "Potency": "3.89 µM (active) and inactive"}
{"smiles": "Cc1cccc(O)c1C", "cytotoxicity": "0.473% (inactive)"}
{"smiles": "O=C(O)CP(=O)(O)O", "cytotoxicity": "0.358% [at 35.3 µM] (inactive)"}
{"smiles": "c1ccc2c(c1)-c1cccc3c1c-2cc1ccccc13", "Potency": "inactive"}
{"smiles": "c1ccc2c(c1)CCCC2C1=NCCN1", "note": "(stereo not given)", "cytotoxicity": "-11.7% [at 35.3 µM] (inactive)"}
